PubChem BioAssay AID1159580 (chemical genetic matrix, 2015)
Screen size: about 5,500 compounds; about 2,000 (36%) were called active. Roughly 18% stayed inconclusive and do not appear here. Cut-off read from the data, not from the text of the source: active = normalized growth mostly below about 0.91 (no sharp cut-off); inconclusive = no clear call, values can overlap the other calls; inactive = mostly above about 0.92. This is one part of the list.

Experiment: chemical genetic growth profiling, strain panel (AID 1159580);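 note: tested at 20 µM; growth read once vehicle control cultures reached saturation at 30 °C; 1 = growth at the plate median or of vehicle wells; lower values mean less growth of the strain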
Conditions: S. cerevisiae deletion strains, growth OD
[1] = locus YAL040C, strain CLN3, hits give low values
[2] = locus YCL061C, strain MRC1 (second series), hits give low values
[3] = locus YDR363W, strain ESC2, hits give low values
[4] = locus YER002W, strain NOP16, hits give low values
[5] = locus YMR263W, strain SAP30, hits give low values
[6] = locus YNL175C, strain NOP13, hits give low values
[7] = locus YNL224C, strain SQS1, hits give low values
[8] = locus YNL322C, strain KRE1, hits give low values
[9] = locus YOR083W, strain WHI5 (second series), hits give low values
[10] = locus YPL055C, strain LGE1, hits give low values
[11] = locus YPL241C, strain CIN2, hits give low values

Measured: normalized growth

CN=C(NC#N)Nc1ccc(C2=NNC(=O)CC2C)cc1 (stereo not given)
inactive: [1] 1.08 | [2] 0.999 | locus YDR150W, strain NUM1, hits give low values 1.01 | [3] 1.01 | [4] 0.986 | locus YGR078C, strain PAC10, hits give low values 1 | [5] 1 | locus YMR307W, strain GAS1, hits give low values 1 | locus YNL128W, strain TEP1, hits give low values 1 | [6] 0.995 | locus YNL197C, strain WHI3, hits give low values 0.994 | [7] 0.994 | [8] 0.986 | [9] 1 | [10] 0.996 | [11] 0.998

Cc1o[nH]c(=O)c1CC(N)C(=O)O (stereo not given)
inactive: locus YAL013W, strain DEP1, hits give low values 0.998 | [1] 1 | [2] 1 | [3] 1.01 | [4] 0.997 | locus YGR229C, strain SMI1, hits give low values 0.995 | [5] 0.999 | locus YNL153C, strain GIM3, hits give low values 0.989 | [6] 1 | [7] 1.01 | [8] 1.01 | [9] 0.982 | [10] 1 | [11] 1.01

COC1CC2CCC(C)C(O)(O2)C(=O)C(=O)N2CCCCC2C(=O)OC(C(C)CC2CCC(O)C(OC)C2)CC(=O)C(C)/C=C(\C)C(O)C(OC)C(=O)C(C)CC(C)/C=C/C=C/C=C/1C (stereo not given)
active: locus YAL021C, strain ccr4, hits give low values 0.0589 | locus YAL026C, strain drs2, hits give low values 0.0607 | locus YAL030W, strain snc1, hits give low values 0.057 | locus YBL061C, strain skt5, hits give low values 0.0636 | locus YBR009C, strain hhf1, hits give low values 0.0589 | locus YBR023C, strain chs3, hits give low values 0.0647 | locus YBR171W, strain sec66, hits give low values 0.0879 | locus YBR231C, strain swc5, hits give low values 0.0671 | locus YBR279W, strain paf1, hits give low values 0.061 | locus YCL011C, strain gbp2, hits give low values 0.0563 | locus YCL016C, strain dcc1, hits give low values 0.064 | locus YCL061C, strain MRC1, hits give low values 0.0664 | locus YCL069W, strain vba3, hits give low values 0.0634 | locus YCR088W, strain abp1, hits give low values 0.0633 | locus YDL005C, strain med2, hits give low values 0.105 | locus YDL040C, strain nat1, hits give low values 0.062 | locus YDR001C, strain nth1, hits give low values 0.062 | locus YDR069C, strain doa4, hits give low values 0.0638 | locus YDR137W, strain rgp1, hits give low values 0.108 | locus YDR159W, strain sac3, hits give low values 0.0822 | locus YDR195W, strain ref2 0.107 | locus YDR297W, strain sur2, hits give low values 0.0574 | locus YDR334W, strain swr1, hits give low values 0.0661 | locus YDR335W, strain msn5, hits give low values 0.0641 | locus YDR392W, strain spt3, hits give low values 0.0747 | locus YEL003W, strain gim4, hits give low values 0.0561 | locus YEL037C, strain rad23, hits give low values 0.06 | locus YEL061C, strain CIN8 (second series), hits give low values 0.0638 | locus YER015W, strain faa2, hits give low values 0.063 | locus YER016W, strain bim1, hits give low values 0.0636 | locus YER111C, strain swi4, hits give low values 0.0777 | locus YER155C, strain BEM2 (second series), hits give low values 0.0886 | locus YFR010W, strain ubp6, hits give low values 0.0722 | locus YGL167C, strain pmr1, hits give low values 0.106 | locus YGL173C, strain kem1, hits give low values 0.0674 | locus YGL227W, strain vid30, hits give low values 0.0637 | locus YGL240W, strain doc1, hits give low values 0.0777 | locus YGL253W, strain hxk2, hits give low values 0.0553 | locus YHR013C, strain ard1, hits give low values 0.0984 | locus YHR027C, strain rpn1, hits give low values 0.0663 | locus YHR030C, strain SLT2, hits give low values 0.0959 | locus YHR079C, strain IRE1, hits give low values 0.1 | locus YHR142W, strain chs7, hits give low values 0.0702 | locus YJL092W, strain hpr5, hits give low values 0.0602 | locus YJL095W, strain BCK1 (second series), hits give low values 0.0568 | locus YJL095W, strain BCK1, hits give low values 0.0941 | locus YJL115W, strain asf1, hits give low values 0.0785 | locus YJL129C, strain trk1, hits give low values 0.083 | locus YJL154C, strain vps35, hits give low values 0.0627 | locus YJL164C, strain tpk1, hits give low values 0.0565 | locus YJL166W, strain qcr8, hits give low values 0.0582 | locus YJL187C, strain SWE1, hits give low values 0.0583 | locus YJR066W, strain TOR1, hits give low values 0.00105 | locus YKL160W, strain elf1, hits give low values 0.0628 | locus YKR026C, strain gcn3, hits give low values 0.0857 | locus YKR091W, strain srl3, hits give low values 0.063 | locus YLL001W, strain dnm1, hits give low values 0.0594 | locus YLL026W, hits give low values 0.0565 | locus YLL041C, strain sdh2, hits give low values 0.0584 | locus YLR027C, strain aat2, hits give low values 0.056 | locus YLR113W, strain HOG1, hits give low values 0.116 | locus YLR221C, strain rsa3, hits give low values 0.0587 | locus YLR258W, strain gsy2, hits give low values 0.0578 | locus YLR262C, strain YPT6 (second series), hits give low values 0.0827 | locus YLR320W, strain mms22, hits give low values 0.0745 | locus YLR342W, strain FKS1, hits give low values 0.0654 | locus YLR357W, strain rsc2, hits give low values 0.123 | locus YLR370C, strain arc18, hits give low values 0.0626 | locus YLR384C, strain iki3, hits give low values 0.0638 | locus YML120C, strain ndi1, hits give low values 0.0575 | locus YMR058W, strain fet3, hits give low values 0.0611 | locus YMR125W, strain sto1, hits give low values 0.0751 | locus YMR129W, hits give low values 0.0593 | locus YMR205C, strain PFK2, hits give low values 0.077 | locus YMR231W, strain pep5, hits give low values 0.0735 | locus YNL071W, strain lat1, hits give low values 0.0603 | locus YNL183C, strain NPR1, hits give low values 0.00606 | locus YNL209W, strain ssb2, hits give low values 0.0636 | locus YNL248C, strain rpa49, hits give low values 0.0637 | locus YNL322C, strain KRE1 (second series), hits give low values 0.0917 | locus YNR049C, strain mso1, hits give low values 0.0601 | locus YOR001W, strain rrp6, hits give low values 0.0618 | locus YOR070C, strain gyp1, hits give low values 0.0602 | locus YOR080W, strain dia2, hits give low values 0.0718 | locus YOR083W, strain WHI5, hits give low values 0.0613 | locus YOR106W, strain vam3, hits give low values 0.0579 | locus YOR231W, strain MKK1, hits give low values 0.101 | locus YOR265W, strain rbl2, hits give low values 0.062 | locus YOR270C, strain vph1, hits give low values 0.0796 | locus YOR290C, strain snf2, hits give low values 0.0616 | locus YPL051W, strain arl3, hits give low values 0.0737 | locus YPL078C, strain atp4, hits give low values 0.0674 | locus YPL106C, strain sse1, hits give low values 0.0858 | locus YPL240C, strain hsp82, hits give low values 0.0583 | locus YPL256C, strain CLN2, hits give low values 0.117
